Reference: PubChem BioAssay (NCI)
This is part of a sample that, as a whole, favours compounds with a hit. Of some 83,000 tested, about 20% had one in any assay.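 Each cell line was grown in a 96-well plate and treated with one concentration of compound for 48 hours. Values below 10 were considered active.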 Unmarked numbers belong to inactive results. The source made the active and inactive calls.

Columns and labels:
Assay in all cases: NCI-60 one-dose screen, 48 h (100 = growth as untreated, 0 = no growth, -100 = all killed)
Conditions in all cases: 10 µM unless noted
[1] = test system: NCI-H23 lung
[2] = test system: NCI-H226 lung
[3] = test system: NCI-H322M lung
[4] = test system: HOP-62 NSCLC
[5] = test system: NCI-H460 lung
[6] = test system: NCI-H522 lung
[7] = test system: A549/ATCC NSCLC
[8] = test system: 786-0 renal
[9] = test system: COLO 205 colon
[10] = test system: DU-145 prostate
[11] = test system: K-562 leukemia
[12] = test system: MALME-3M melanoma
[13] = test system: RXF 393 renal
[14] = test system: SF-268 CNS
[15] = test system: SF-295 CNS
[16] = test system: SF-539 CNS
[17] = test system: UACC-257 melanoma
[18] = test system: M14 melanoma
[19] = test system: HCT-15 colon
[20] = test system: MDA-MB-231 breast

Row | SMILES | growth [1] | growth [2] | growth [3] | growth [4] | growth [5] | growth [6] | growth [7] | growth [8] | growth [9] | growth [10] | growth [11] | growth [12] | growth [13] | growth [14] | growth [15] | growth [16] | growth [17] | growth [18] | growth [19] | growth [20]
1 | CCCCCCCCCCCCCCCCN=C(CC(=O)O)C(=O)O | 103% | 99.4% | 91.7% | 106% | 82.7% | 87.5% | 96.1% | 95.4% | 97.9% | 78.8% | 80.6% | 111% | 101% | 103% | 103% | 125% | 114% | 95.8% | 102% | 
2 | COc1ccc(/C=N\Nc2ccc([N+](=O)[O-])cn2)cc1OC | 88.4% | 34.7% | 10.8% | 25.4% | 1.43% (active) | 47.9% | 30.3% | 10.2% | 67.5% | 73.7% | 93.7% |  | 51.6% | 73.3% | 35.4% | 32.1% | 67.6% | 110% | 95.8% | -0.447% (active)
3 | C/C(=C\CCc1ccoc1)CC/C=C(\C)CCCN1CCC(CO)CC1 | 74.8% | 74.9% | 74.9% | 83% | 53.8% | 54.6% | 65.9% | 48.5% | -21.4% (active) | 80.8% | -15.8% (active) | 11% |  | 79.2% | 47.4% | 48.9% | 49% | 36.3% | 25.5% | 50%
4 | COc1cc(/C=C2\COc3ccc(O)c(O)c3C2=O)cc(OC)c1 | 49.1% | 68.3% | 29.2% | 2.74% (active) | 10.5% | -42.1% (active) | 24.6% | -29.4% (active) | 32.5% | 9.48% (active) | -0.232% (active) | -59.4% (active) |  | 11% | 80.3% | -70.1% (active) | 6.52% (active) |  | -24.1% (active) | -37.1% (active)
5 | CCc1ccc(CCN2C(=O)c3ccccc3C2=O)nc1 | 112% | 100% | 108% | 102% | 103% | 118% | 106% | 106% | 118% | 118% | 95.8% | 102% |  | 103% | 104% | 91.6% | 95.6% | 110% | 113% | 98.5%
6 | CCN(CC)CCCNCCCNc1cc(OC)cc2cccnc12 | 94.2% | 81.9% | 81% | 92.3% | 103% | 93.1% | 92.4% | 94.4% | 24.6% | 104% | 89.9% | 108% | 70.6% | 90.3% | 99.2% | 84.6% | 107% | 102% | 83.9% | 
7 | CCC(C)(C)C(=O)O[C@H]1C[C@@H](C)C=C2C=C[C@H](C)[C@H](CC[C@@H]3C[C@@H](O)CC(=O)O3)[C@H]21 | 48.7% | 64% | 51% | 80.7% | 24.3% | 8.21% (active) | 67.5% | 51.5% | 68.3% | 95.3% | 63.3% | 94.1% | 36.1% | 33.2% | 11.7% | 90.7% | 86.7% | 59.3% | 54.7% | 
8 | O=C1CC(=O)N(c2ccccc2)O1 | 108% | 91.2% | 108% | 92.3% | 111% | 95.6% | 107% | 105% | 92.3% | 105% | 111% |  | 109% | 109% | 101% | 93.6% | 106% | 99.9% | 102% | 87.6%
9 | C=CCOc1ccc2c(c1)CC[C@@H]1[C@@H]2CC[C@@]2(C)[C@H]1CC[C@]2(C)O | 92.8% | 104% | 81.2% | 109% | 46.3% | 60.3% | 80.3% | 93.8% | 75.6% | 121% | 4.02% (active) |  | 106% | 85.7% | 94.8% | 76.5% | 53.9% | 88.7% | 65.2% | 64.7%
10 | Clc1ccc(-c2nc(-c3cccs3)no2)c(Cl)c1 | 92.6% | 88.7% | 120% | 84.9% | 92.1% | 91.4% | 91.4% | 97.4% | 106% | 99.3% | 96.1% | 103% | 107% | 99.2% | 107% | 108% | 76.2% | 100% | 73.5% | 
11 | CCOc1nc(-c2ccccc2)cc2c(O)c(-c3nnco3)[nH]c(=O)c12 | 63.1% | 64.2% | 65.3% | 47.9% | 28.2% | 5.8% (active) | 38.9% | 57.9% | 72.2% | 50.8% | 39.3% | 59.9% |  | 52.5% | 36% | 54.9% | 11.8% | 59.4% | 23.5% | 38.7%
12 | COC(=O)CCC1=C(C)C(C)=N/C1=C\c1[nH]c(-c2ccc[nH]2)cc1OC | 0.999% (active) | 20.7% | 12.1% | -3.16% (active) | 0.969% (active) | -62.7% (active) | 11.1% | 10.1% | 12.9% | 9.9% (active) | -16.4% (active) |  | 23.3% | 25.3% | -44.6% (active) | -9.38% (active) | -1.25% (active) | 9.58% (active) | -2.64% (active) | -33.4% (active)
13 | COc1ccc(Nc2nccc(N3CCN(c4c5ccc(Cl)cc5nc5ccc(OC)cc45)CC3)n2)cc1 | 95.7% | 93.8% | 83.5% | 95.6% | 85.8% | -58.3% (active) | 75.2% | 60% | 61.1% | 86.6% | 25.4% | 46% |  | 66.7% | 78.6% | 92.8% | 102% | 88.4% | 36.9% | 61.3%
14 | CCCCCCCC/C=C\CCCCCCCCOc1ccccc1CC(=O)NCC[N+]1(C)CCCC1 | 78.1% | 92.6% | 103% | 80.6% | 52.2% | 46.9% | 75% | 80.8% | 43.1% | 90.8% | 41.7% | 88.3% |  | 69.1% | 98.2% | 99% | 88.4% |  | 104% | 83.9%
15 | Oc1ccccc1C=Nc1ccccc1N=Cc1ccccc1O.[Cu+2] | 33.1% | 71.1% | 51.1% | 66% | 84.1% | 14.9% | 66% | 90.9% | 83.7% | 68.5% | 36.7% |  | 104% | 75.2% | 68.6% | 76% | 45.4% | 65.2% | 56.5% | 63.5%
16 | CC(O)c1nc2c(c(=O)n(C)c(=O)n2C)n1C (configuration not stated) | 114% | 104% | 98.5% | 85.5% | 107% | 90% | 91.2% | 105% | 108% | 122% | 116% | 121% |  | 107% | 108% | 102% | 106% | 95.6% | 104% | 117%
